MITF inh = MITF inhibitors, primary screen, biochemical, AlphaScreen, human; Microphthalmia-associated transcription factor (Homo sapiens), O75030; AlphaScreen MITF homodimerization, bead proximity signal; inhibition, % at 2.6 µM; 0.91% of 650,000 active; AID 1259374, 2018; in the data active = inhibition above about 50%
Target sequence (O75030 whole entry, looked up): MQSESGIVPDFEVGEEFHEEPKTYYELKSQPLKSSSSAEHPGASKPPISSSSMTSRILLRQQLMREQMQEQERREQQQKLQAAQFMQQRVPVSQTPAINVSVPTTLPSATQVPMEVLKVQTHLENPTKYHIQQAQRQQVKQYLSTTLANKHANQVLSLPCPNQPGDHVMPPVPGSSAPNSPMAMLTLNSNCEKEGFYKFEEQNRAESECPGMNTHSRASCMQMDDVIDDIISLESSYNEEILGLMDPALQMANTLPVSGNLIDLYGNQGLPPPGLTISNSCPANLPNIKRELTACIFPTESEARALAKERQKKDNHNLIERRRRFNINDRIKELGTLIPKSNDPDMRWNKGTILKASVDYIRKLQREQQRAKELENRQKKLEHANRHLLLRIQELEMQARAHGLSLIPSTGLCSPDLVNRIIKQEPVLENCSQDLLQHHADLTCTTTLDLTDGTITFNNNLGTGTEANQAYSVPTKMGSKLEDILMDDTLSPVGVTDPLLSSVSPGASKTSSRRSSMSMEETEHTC
FBW7 activator = FBW7 E3 ligase activators, primary screen, biochemical, AlphaScreen, human | F-box/WD repeat-containing protein 7 (Homo sapiens), Q969H0 | AlphaScreen FBW7–phospho-cyclin E peptide binding, activator screen | normalized activity (activation), % at 26.1 µM | 0.13% of 650,000 active | AID 1259310, 2017; in the data active = normalized activity above about 1.9%;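 also: purified mutant Fbw7 with reduced substrate affinity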
GPR151 ag = activators of human GPR151, primary screen, cell-based, PathHunter beta-arrestin, luminescence; G-protein coupled receptor 151 (Homo sapiens), Q8TDV0; PathHunter beta-arrestin GPR151 cells; activation, % at 11.2 µM; 1% of 650,000 active; AID 1508602, 2020; in the data active = activation above about 4.9%
TEAD-YAP block = TEAD-YAP interaction inhibition, primary screen, TEAD-YAP interaction inhibitor project, luminescence, HEK-TIYL cells; inhibition, % at 9.12 µM; 1.4% of 640,000 active; TEAD-Gal4/YAP UAS-luciferase luminescence; AID 1259422, 2018; in the data active = inhibition above about 32%
GPR151 confirm = GPR151 activators, triplicate retest, confirmation, cell-based, PathHunter beta-arrestin, luminescence; activation, % at 11.2 µM; 6,700 tested, under 10 active; shares compounds with GPR151 ag; GPR151 PathHunter beta-arrestin cells, 90 min; % of EA-reagent control over plate median;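 active = mean percent activation across replicates above the confirmation screen cutoff of 4.91%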
GPR119 counter = GPR119 activators in beta-arrestin cells, counter-screen for GPR151 activator project, cell-based, PathHunter beta-arrestin, luminescence, triplicate | 90 min; 0 = compound-well median, 100 = enzyme-acceptor control | 0.3% of 6,700 active | activation, % at 11.2 µM | shares compounds with GPR151 ag;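 active = mean percent activation in the counterscreen above 29.09%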;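 also: counterscreen on off-target GPR119 to flag nonselective hits from the GPR151 activator screen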
Hits are given with their value; . = inactive; / = no result shown; ! = not active in a repeat. A selection: hits, their analogues and other compounds. The true share with any hit is near 3.4%.

SMILES	MITF inh	FBW7 activator	GPR151 ag	TEAD-YAP block	GPR151 confirm	GPR119 counter
CN(C(=O)c1ccc(F)cc1)c1ccccc1C(=O)NCc1ccccc1	.	.	9.0	.	.	.
COc1ccc(C(=O)Nc2ccc(-c3nc4ccc(C)cc4s3)cc2)cc1OC	.	.	.	.	/	/
CCOC(=O)c1ccc(N2C(=O)CC(Cc3ccc(Cl)cc3)C2=O)cc1 (stereo not given)	.	.	9.6	.	.	.
CCn1c(=O)c2cc(C(=O)N3CCCC(C)C3)sc2c2ccccc21 (stereo not given)	.	.	.	.	/	/
Oc1ccc(CCNc2nc(Nc3ccc(C(F)(F)F)cc3)nc3c2ncn3C2CCCCC2)cc1	.	.	.	.	/	/
NC(=O)c1cc2ccccc2oc1=Nc1ccc(-c2ccccc2)cc1	.	.	.	.	/	/
CNC(=O)c1c(NC(=O)c2cccc(C)c2)sc2c1CCC2	.	.	.	.	/	/
CC(C)C(NC(=O)c1ccccc1F)C(=O)OCC(=O)c1ccc(F)cc1 (stereo not given)	.	.	9.3	.	.	.
C=CCOc1ccc(C2/C(=C(/O)c3ccc(OCC)c(C)c3)C(=O)C(=O)N2Cc2cccnc2)cc1 (stereo not given)	.	.	6.6	.	.	.
Cc1ccc(-c2cn3c(n2)sc2cc(C(=O)N4CCC(C(N)=O)CC4)ccc23)cc1	.	.	.	.	/	/
CCOC(=O)c1oc2ccccc2c1NC(=O)c1ccc(Cl)s1	.	.	6.5	.	.	.
Cc1cc(C)cc(NC(=O)CC2CC3CCC2C3)c1 (stereo not given)	.	.	8.7	.	.	.
CCn1cc(C(=O)N2C[C@H](C(=O)OC)[C@@H](c3ccc(F)cc3)C2)cn1	.	.	.	.	/	/
COC(CN=Cc1c(O)n(C)c(=O)n(C)c1=O)OC	.	.	.	.	/	/
Cc1ccc2c(c1)N(CC(=O)Nc1ccc3c(c1)OCCO3)C(=O)CO2	.	.	.	.	/	/
COc1ccc(C(=O)Cn2c(N(C)C)nc3c2c(=O)n(C)c(=O)n3C)cc1	.	.	5.4	.	.	.
Cc1ccc(S(=O)Cc2ccc(C(=O)N3CCN(C(=O)c4ccco4)CC3)o2)cc1 (stereo not given)	.	.	.	.	/	/
COc1ccc(S(=O)(=O)N(CC(=O)O)c2ccc(Cl)cc2)cc1	.	.	5.6	.	.	.
O=C1NC(=S)N/C1=C\c1ccc(-c2cccc([N+](=O)[O-])c2)o1	.	.	.	.	/	/
C=CCOc1c(Br)cc(CNCCO)cc1OC	.	.	6.7	.	.	.
OC1CCN(Cc2ccc(Cl)cc2)CC1	.	.	.	.	/	/
CNC(=O)/C(=C/c1cccc([N+](=O)[O-])c1)NC(=O)c1ccc(C(C)(C)C)cc1	.	.	6.0	.	.	.
Cc1ccc2c(NC(=O)c3ccccc3F)noc2n1	.	.	.	.	/	/
CNC(=O)c1ccccc1Nc1cc(Nc2ccc(N3CCOCC3)cc2)ncc1C(N)=O	.	.	.	.	/	/
COc1ccc(CC2(CCC(=O)NC(c3ccccc3)c3ccco3)CCC(=O)N2)cc1 (stereo not given)	.	.	.	.	/	/
SMILES	MITF inh	FBW7 activator	GPR151 ag	TEAD-YAP block	GPR151 confirm	GPR119 counter
COc1ccccc1-n1c(=S)sc2c(=O)n(-c3ccccc3)c(SCC(=O)NC3CCCCC3)nc21	.	.	6.0	.	.	.
Cc1cc2c(cc1S(=O)(=O)Nc1ccccc1Br)OCCN2C	.	.	9.7	.	.	.
Cc1ccc2sc(-c3ccc(NC(=O)c4ccc(Br)cc4)cc3)nc2c1	.	.	.	.	/	/
CC(=O)Oc1cccc(C(=O)Nc2nc(C(C)(C)C)cs2)c1	.	.	7.3	.	.	.
Cc1nc(NCc2ccoc2)sc1-c1ccn(-c2ccccc2)n1	.	.	.	.	/	/
C=CCc1ccccc1OCCN1CCCC1	.	.	.	.	/	/
Cc1ccc(OCC(=O)Nc2ccc3oc(=O)ccc3c2)c(C)c1	.	.	5.5	.	.	.
O=C(CCN1C(=O)c2ccccc2S1(=O)=O)Nc1ccc(C(=O)O)cc1	.	.	7.6	.	.	.
Nc1c(N=Nc2ccc(-c3ccc(N=Nc4cc(S(=O)(=O)O)c5ccccc5c4N)cc3)cc2)cc(S(=O)(=O)O)c2ccccc12	.	.	.	.	/	/
Cc1ccc(N(C(C)C(=O)NCc2ccccn2)S(C)(=O)=O)cc1C (stereo not given)	.	.	5.4	.	.	.
CC(=O)N1N=C(c2ccc3nccnc3c2)CC1c1ccccc1 (stereo not given)	.	.	5.9	.	.	.
Fc1ccccc1CN1CCC(N2CCCCC2)CC1	.	.	.	.	/	/
O=C(COc1ccccc1)N1C(=O)c2ccccc2S1(=O)=O	.	.	5.2	.	.	.
CC(C)CN1C[C@@H](NCc2cccc(O)c2)C[C@H]1C(=O)NCCc1ccccc1F	.	.	.	.	/	/
CCCc1nc2ccccc2c(=O)n1-c1c(C)n(C)n(-c2ccccc2)c1=O	.	.	6.8	.	.	.
CCN(CC)C(=O)C1CCCN(c2nc(NCCOc3ccccc3)c3ncn(CCN4CCCC4=O)c3n2)C1 (stereo not given)	.	.	.	.	/	/
COCCCNC(=O)NC(CCC(C)C)c1c(-n2cccc2)sc2c1CCN(C)C2 (stereo not given)	.	.	8.2	.	.	.
O=c1cc2oc3cc(O)c(O)cc3c(-c3ccccc3)c-2cc1O	104.4	.	6.2	.	.	.
O=C(O)CCC(=O)N1N=C(c2c(-c3ccccc3)c3cc(Br)ccc3[nH]c2=O)CC1c1ccco1 (stereo not given)	.	.	5.4	.	.	.
O=[N+]([O-])c1ccccc1CN1CCCCCC1	.	.	.	.	/	/
COc1cccc(C(=O)NCc2ccc(Cl)cc2Cl)c1	.	.	.	.	/	/
Cc1nnc(SCc2ccc(Cl)cc2)nc1C	.	.	5.2	.	.	.
CCCCn1c(CNC(=O)c2ccc(OC)cc2)nnc1SCC(=O)OCC	.	.	6.4	.	.	.
CC(NS(=O)(=O)c1cc(Cl)ccc1Cl)C(N)=O (stereo not given)	.	.	5.2	.	.	.
Cc1nnc(SCc2ccc(Cl)cc2)nc1/C=C/N(C)C	.	.	.	.	/	/
COc1ccccc1CCNCc1c(C(=O)O)n(C)c2cc(C)ccc12	.	.	9.8	.	.	.
CCC1C(=O)NCCN1Cc1ccc2c(c1)CN(Cc1ccc(Cl)cc1)CCO2 (stereo not given)	.	.	.	.	/	/
